PLCg1 inh: PLC-gamma1 (human) inhibition, primary screen; purified PLC-gamma1, fluorogenic substrate, fluorescence; inhibition, % at 12.2 µM; 370,000 compounds, 0.84% hits; in the data active = inhibition above about 9.5%
PLCb3 inh: blocks human PLC-beta3 enzyme activity; Purified PLC-beta3, fluorogenic substrate, fluorescence; inhibition, % at 12.2 µM; Q01970; 370,000 compounds, 0.18% hits; AID 720704;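 also: 0% = median of compound wells on plate and 100% = full blocker control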
ADAM10 inh: inhibits human ADAM10; O14672; recombinant ADAM10, EDANS/DABCYL FRET peptide cleavage, 3 h; inhibition, % at 7 µM; 370,000 compounds, 0.62% hits;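 active = inhibition above a per-campaign cutoff equal to the mean of compounds falling between control-based bounds plus 3 SD, cut at about 20% in these data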;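 also: 0% = DMSO wells while the 100% control is not disclosed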
Target sequence (O14672 214-748 limits assumed): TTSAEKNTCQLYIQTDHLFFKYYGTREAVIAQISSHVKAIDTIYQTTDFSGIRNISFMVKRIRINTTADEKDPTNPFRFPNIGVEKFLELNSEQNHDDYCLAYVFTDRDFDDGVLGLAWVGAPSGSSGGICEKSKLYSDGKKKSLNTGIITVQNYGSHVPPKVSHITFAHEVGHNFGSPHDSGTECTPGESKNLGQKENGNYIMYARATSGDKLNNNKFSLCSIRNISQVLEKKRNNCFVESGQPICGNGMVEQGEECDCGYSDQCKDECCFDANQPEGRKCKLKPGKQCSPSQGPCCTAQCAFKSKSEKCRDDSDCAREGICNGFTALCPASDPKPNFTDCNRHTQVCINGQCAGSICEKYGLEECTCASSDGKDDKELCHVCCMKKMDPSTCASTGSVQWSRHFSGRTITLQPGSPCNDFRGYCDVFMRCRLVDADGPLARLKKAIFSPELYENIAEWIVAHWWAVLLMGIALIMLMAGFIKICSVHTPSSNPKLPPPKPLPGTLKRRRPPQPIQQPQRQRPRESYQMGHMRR
ADAM17 inh: ADAM17 inhibition, QFRET primary screen; P78536; recombinant ADAM17, EDANS/DABCYL FRET peptide cleavage; inhibition, % at 6.95 µM; 370,000 compounds, 0.83% hits; AID 720648;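 active = inhibition above the mean of compounds lying between control limits plus 3 SD, set per campaign, cut at about 8.5% in these data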;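 also: 0% = DMSO-only wells as the low control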
proKLK7 act: activates the human kallikrein-7 zymogen. P49862. purified proKLK7, EDANS-DABCYL substrate fluorescence; 100% is mature enzyme control, 0% vehicle. activation, % at 7 µM. 370,000 compounds, 0.9% hits. AID 652039;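 active = activation above the mean of all tested compounds plus 3 SD, computed per campaign excluding outliers beyond control limits, cut at about 13% in these data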
PLCgamma1 ctr: counter-screen for PLC-beta3 inhibitors: inhibitors of human PLC-gamma1. shares compounds with PLCg1 inh. purified PLC-gamma1, fluorogenic substrate, fluorescence. inhibition, % at 12.3 µM. 3,300 compounds, 3.1% hits. AID 743258; in the data active = inhibition above about 9.5%
PLCbeta3 conf: confirmation of human PLC-beta3 inhibitors; 3,300 compounds, 1% hits; inhibition, % at 12.3 µM; purified PLC-beta3, fluorogenic substrate fluorescence; shares compounds with PLCg1 inh
The depositor's hits bear a star; i = inactive; . = no result given. Shown are actives, neighbours in structure and some others; about 2.9% of the full set was active somewhere. Rule as the data show it, unless noted: active = inhibition above about 11%; inactive = the rest.

SMILES	PLCg1 inh	PLCb3 inh	ADAM10 inh	ADAM17 inh	proKLK7 act	PLCgamma1 ctr	PLCbeta3 conf
O=C(CSc1nc(=O)n(Cc2ccccn2)c2c1CCC2)Nc1ccc(F)cc1F	13*	7	4	2	0	-2	1
O=C(NC1CCCC1)C(c1cccnc1)N(C(=O)c1csnn1)c1ccc(F)cc1 (stereo not drawn)	9.7*	-5	-21	-3	0	-1	5
CN1CCc2c(sc(NC(=O)c3cc(Cl)sc3Cl)c2C(N)=O)C1	-64	-81	-10	0	1	.	.
CC(C)NC(=O)C1(C)Cc2c(-c3ccc(C(N)=O)cc3)ccnc2O1 (stereo not drawn)	1	12*	-17	-6	-1	-7	-2
O=C(OCC#CCSc1nnc(-c2ccccc2)o1)c1ccc(F)cc1	1	-1	4	-1	.	.	.
Nc1ccc(N2CCCCC2)c2nonc12	34*	-9	-3	6	0	-8	-10
Cn1cc(S(=O)(=O)CC(=O)N2CCc3ccccc32)c2ccccc21	18*	16*	-2	2	0	13*	15*
COc1ccc(CNC(=O)/C=C/c2ccc(S(=O)(=O)NCc3ccco3)cc2)cc1OC	1	6	7	2	1	.	.
CCC(CO)Nc1ccn2nc(-c3cccs3)cc2n1 (stereo not drawn)	-88	-106	-284	-61	4	.	.
O=C(NC1CCCCN(Cc2cccc(Cl)c2)C1=O)c1ccccc1 (stereo not drawn)	2	2	8	1	1	.	.
Cc1ccc(OCC(=O)N2CCN(c3ccc([N+](=O)[O-])c(N4CCOCC4)c3)CC2)cc1	1	0	2	1	1	.	.
COc1ccccc1CNC(=O)CN(Cc1ccc(Cl)cc1)S(C)(=O)=O	3	11*	-9	1	0	-3	2
CC(C)(C)C(=O)OC12CCCN(C1)/C(=C/c1ccc(C#N)cc1)C2 (stereo not drawn)	0	-2	-6	-1	0	.	.
COC(=O)[C@H](CC(C)C)N1Cc2nnn(Cc3ccccc3)c2-c2cc(F)ccc2S1(=O)=O	2	3	13	5	0	.	.
O=C(COc1ccc(Cl)cc1)N1CCN(c2ccc([N+](=O)[O-])c(N3CCOCC3)c2)CC1	3	1	13	6	0	.	.
CC(C(=O)O)N1C(=O)/C(=C/C=C/c2ccco2)SC1=S (stereo not drawn)	37*	-3	-13	-5	1	20*	-14
Cc1ccc(C)c(NC(=O)C(Sc2nc3ccc(C)cc3[nH]2)c2ccccc2)c1 (stereo not drawn)	-1	4	1	1	-1	.	.
COc1ccc(C(c2nnnn2C(C)(C)C)N2CCN(C/C=C/c3ccccc3)CC2)cc1 (stereo not drawn)	11*	5	0	5	-1	-4	-3
Cc1ccc(NC(=O)Cn2nnc(C(=O)NCc3ccccc3)c2N)cc1C	11*	0	9	1	-1	-3	-1
COc1cc2c(c(O)c1OC)C(=O)C(OC)CCC2 (stereo not drawn)	4	12*	10	7	-1	-3	0
O=C(Nc1nn[nH]n1)C12CC3CC(CC(C3)C1)C2	10*	3	5	4	0	-4	1
CCOC(=O)CCCCCC(=O)Nc1ccc2c(c1)C(=O)N([C@H](C)CO)C[C@@H](C)[C@@H](CN(C)C(=O)CCC(F)(F)F)OCCCC[C@H](C)O2	12*	5	-1	5	0	-11	-3
CC(C)CN1C(=O)NC(NC(=O)c2cccnc2)(C(F)(F)F)C1=O (stereo not drawn)	11*	7	16	6	0	-5	1
O=C(CN1CCN(c2ccccc2)CC1)NC(=O)NCc1ccco1	11*	1	5	3	1	-6	-4
COc1ccc(NS(=O)(=O)c2ccc(SC)cc2)cc1	12*	0	8	2	0	8	1
SMILES	PLCg1 inh	PLCb3 inh	ADAM10 inh	ADAM17 inh	proKLK7 act	PLCgamma1 ctr	PLCbeta3 conf
CC1CCCCC1NC(=O)c1cccc(NC2=NC3CS(=O)(=O)CC3S2)c1 (stereo not drawn)	10.0*	6	0	4	0	-3	-2
COc1ccc(-c2[nH]c(-c3ccc(C(=O)O)cc3)nc2-c2ccccc2)cc1	i	i	i	i	3	.	.
CCCOc1ccc(C2C(=O)N(C3CCCCC3)CC(=O)N2C2CC2)cc1OC (stereo not drawn)	13*	-1	-1	-5	0	-6	-3
CC(C)C[C@H]1COc2ccc(Cl)cc2S(=O)(=O)N1Cc1cn(Cc2ccc(C(F)(F)F)cc2)nn1	0	4	-5	-1	0	.	.
Cn1c(SCC(=O)N2CCOCC2)nnc1-c1ccccc1	9	12*	7	7	0	-4	-2
Cc1nc([N+](=O)[O-])c(Br)n1CC(=O)c1cccc([N+](=O)[O-])c1	9.9*	6	0	-1	0	9	-3
O=C(NCc1ccc(F)cc1)c1cc(C2CCCCN2C(=O)c2ccc3c(c2)CCO3)on1 (stereo not drawn)	2	2	2	0	0	.	.
CCOc1ccc(CCNC(=O)CCn2cccc2)cc1OCC	11*	5	2	8	0	-3	2
CC(CC(=O)Nc1ccc(F)cc1)S(=O)(=O)c1ccc2c(c1)NC(=O)CO2 (stereo not drawn)	4	-2	12	1	0	.	.
Cc1ccc(N2CC(C(=O)Nc3ncc([N+](=O)[O-])s3)CC2=O)cc1 (stereo not drawn)	2	-5	6	3	0	.	.
O=C(N=Nc1c(O)[nH]c2ccccc12)Nc1ccccc1	9	5	2	4	0	.	.
Cc1ccc(-c2nn(-c3ccccc3)cc2C(=O)Nc2ccc(C)c(S(=O)(=O)N3CCOCC3)c2)cc1	9.6*	4	10	4	0	-5	-9
COC(=O)Cn1cnc2sc(C)c(S(=O)(=O)N3CCN(c4ccccc4OC)CC3)c2c1=O	10*	10	8	7	0	-1	-3
Cc1ccc(C(=O)Nc2ccccc2C(=O)O)cc1NC(=O)COc1c(C)cccc1C	-1	-5	-10	-4	0	.	.
O=C(/C=C/[C@H]1O[C@@H](n2ccc(=O)[nH]c2=O)[C@H](O)[C@@H]1O)N1CCN(CCc2ccccc2)CC1	0	-1	-6	-8	0	.	.
CNc1nc(C)nc(N/N=C/c2ccccc2)n1	11*	7	0	3	0	-2	-3
CCOC(=O)CSc1nc2ccccc2c(=O)n1CC1CCC(C(=O)NCc2ccco2)CC1 (stereo not drawn)	10.0*	4	-18	-6	0	-2	-4
Cc1ccc(N(CC(=O)Nc2cc(Cl)ccc2Oc2ccccc2)S(C)(=O)=O)cc1C	2	3	7	2	0	.	.

Screening data deposited in PubChem by The Scripps Research Institute Molecular Screening Center.
